Experiments:
Experiment in all cases: PBM binding z-score (relative to random genomic background probes); higher = stronger binding; sequences stand for … in GC…GCGATTGACAGCGTAGAATGAAGG
[1] = tested on: FXR:RXRa (NR concentration 270 nM, RXRa partner concentration 90 nM)
Procedure, shortened: (§1)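 Antibodies against each partner of ligand-free nuclear receptor dimers (one per run) detected binding on custom Agilent 4×180K protein-binding microarrays after 1 h incubation. The double-stranded probes had 34-nt variable regions carrying direct-repeat seeds, single-nucleotide variants, half-site ablations and random human genomic background sequences. Binding z-scores, from regression-normalized fluorescence, use the random background probes as reference.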

[2] = tested on: LXRa:RXRa (NR concentration 270 nM, RXRa partner concentration 90 nM)
Procedure, shortened: as §1

[3] = tested on: LXRa homodimer (NR concentration 270 nM)
Procedure, shortened: as §1

[4] = tested on: LXRb:RXRa (NR concentration 270 nM, RXRa partner concentration 90 nM)
Procedure, shortened: as §1

[5] = tested on: LXRb homodimer (NR concentration 270 nM)
Procedure, shortened: as §1

[6] = tested on: PPARa:RXRa (NR concentration 270 nM, RXRa partner concentration 90 nM)
Procedure, shortened: as §1

[7] = tested on: PPARg:RXRa (NR concentration 180 nM, RXRa partner concentration 90 nM)
Procedure, shortened: as §1

[8] = tested on: PPARg:RXRa 270nM:90nM, anti-RXR (NR concentration 270 nM, RXRa partner concentration 90 nM)
Procedure, shortened: as §1

[9] = tested on: PPARg:RXRa 30nM:10nM, anti-RXR (NR concentration 30 nM, RXRa partner concentration 10 nM)
Procedure, shortened: as §1

[10] = tested on: PPARg:RXRa 90nM:30nM, anti-RXR (NR concentration 90 nM, RXRa partner concentration 30 nM)
Procedure, shortened: as §1

| Sequence | PBM binding z-score [1] | PBM binding z-score [2] | PBM binding z-score [3] | PBM binding z-score [4] | PBM binding z-score [5] | PBM binding z-score [6] | PBM binding z-score [7] | PBM binding z-score [8] | PBM binding z-score [9] | PBM binding z-score [10] |
| --- | --- | --- | --- | --- | --- | --- | --- | --- | --- | --- |
| GGAACGAGGGCAAAGTTAATAGCATCTGTCGACG | 1.04 | 0.812 | -0.00751 | 0.878 | -0.23 | 3.62 | 5.8 | 6.25 | 4.67 | 6.67 |
| CAAACTAGGTCACAGAGGTCTAAGTCCGTGCGTA | 4.42 | 3.56 | 0.555 | 2.13 | 0.273 | 5.17 | 8.49 | 6.93 | 5.19 | 6.98 |
| GCTAGTTGGTCAGTAAAAGATCACACACCGGTCG | -0.109 | -0.07 | 0.00819 | -0.18 | -0.212 | -0.194 | 0.637 | -0.0816 | -0.233 | -0.12 |
| ACTATTAGTTCACTTAGGGCAACCGATACGACGC | 1.66 | 0.968 | 0.685 | 0.657 | 0.81 | 0.893 | 1.04 | 0.566 | 0.591 | 0.169 |
| CAGCCTAGGTCAGGCCCAGTATAGGAGGAACGTT | 1.06 | 0.524 | -0.444 | 0.0997 | -0.815 | 1.45 | 0.633 | 0.673 | -0.32 | 0.386 |
| CCTACTGGGCCACGATAGGTCATTGATTCAGTGA | 0.91 | 3.95 | 1.66 | 1.74 | -0.503 | 2.79 | 2.44 | 3.11 | 0.577 | 1.86 |
| GCTGCTAGGTCAGGTTAGTCAGCTAACGGGTACG | 1.16 | 0.852 | -0.246 | 0.282 | -0.367 | 1.51 | 0.774 | 1.17 | -0.493 | 0.602 |
| TTAACAAGGTGAAGGTCGTTGATCCCTCTGTAGA | 2.23 | 1.78 | -0.258 | 1.35 | -0.562 | 2.91 | 2.42 | 3.09 | 1.5 | 2.65 |
| CCAGACAGGTGAGGAGGTAACTCAGCCTCGATTA | -0.0226 | 0.276 | 0.253 | 0.35 | -0.29 | 0.831 | 0.403 | 0.546 | -0.128 | 0.0478 |
| ATCTCTGGGTAAAGATAGTTCAGTGAATGCAAAT | -0.122 | 3.7 | 0.422 | 0.738 | 0.449 | 0.473 | 0.419 | 0.54 | 0.327 | 0.434 |
| TAGCTTAGGTCATTCAGGGGCCAGTATAGAAAGC | 4.82 | 4.33 | 0.984 | 3.31 | 1.67 | 3.69 | 1.38 | 2 | 0.369 | 1.11 |
| ATCTCTAGGTAAGACTCAGTTCAGAGAAGAACGC | 0.455 | 0.578 | 0.401 | -0.0123 | 0.78 | -0.0205 | 0.366 | 0.339 | 0.28 | 0.268 |
| AGAACGAGGGGACGCTGAGTTGATAGCAGAGTAG | -0.308 | -0.353 | -0.679 | -0.522 | -0.449 | -0.232 | 0.607 | 0.0813 | -0.0641 | -0.258 |
| CGAACTAGGTCTTCCAGGACAGTGAATACATTGA | 0.011 | -0.496 | 0.128 | -0.568 | -0.706 | 0.796 | 0.846 | 0.622 | -0.0415 | 0.143 |
| TCAGACAGGTGAAAGTAACTCAGGTACGCAGTCG | 0.453 | 0.738 | -0.345 | 0.85 | -0.276 | 1.32 | 0.821 | 2.21 | 4.08 | 2.92 |
| TATACAGGGTTAAAGGCCAGAGTACGAATGTCGA | 2.5 | 2.59 | 0.356 | 1.91 | 0.834 | 3.84 | 5.07 | 5.44 | 3.04 | 4.7 |
| TCTTGTAGATCAGCAGTTTAAGAAAGCTGGCCAA | 0.068 | -0.0226 | -0.271 | 0.182 | -0.0391 | 0.33 | -0.762 | 1.27 | 2.68 | 2.09 |
| GTACCAAGGTCAATAGGTCGTTGATGAGTAGGCG | 6.19 | 4.5 | 0.864 | 3.74 | 0.614 | 5.37 | 5.15 | 5.05 | 2.14 | 4.13 |
| AAGACAGGGTCATCGTAGGCCAGAGTACGCACAG | 7.28 | 5.76 | 0.0665 | 4.06 | 0.0441 | 6.02 | 5.91 | 5.77 | 2.38 | 3.94 |
| TCTTGTAGATCAATAGAGGTTAAGGAAGTGCGCT | 1.25 | 2.42 | 0.324 | 1.5 | -0.201 | 2.08 | 0.136 | 1.99 | 3.04 | 2.63 |
| TCTTGTAGATCAAGCAGGGTAAGAAAGCCTGAGT | 0.561 | -0.0537 | -0.634 | 0.0919 | -0.511 | 0.15 | -0.37 | 1.08 | 2.34 | 1.6 |
| TTATATAGGTAAATGCTAGGTGAAAGTCCGATCT | 0.733 | 0.69 | 0.375 | 0.64 | 0.108 | 2.18 | 2.61 | 2.59 | 1.97 | 2.34 |
| CCAGAGAGGTGAAAGGTAACTCAGTCTGGTACGC | 1.97 | 1.72 | -0.386 | 1.72 | -0.316 | 4.52 | 6.53 | 6.32 | 4.89 | 6.42 |
| ATCGACAGGTCGTGAGGTGAGTATACAGAAAGGC | 1.05 | 1.19 | 0.0757 | 0.943 | 0.0816 | 2.14 | 1.15 | 0.86 | 0.126 | 0.461 |
